These are literature values, as cited in PubChem BioAssay AID977611.

The whole screen tested about 3,900 compounds, of which about 3,900 (100%) were called active. The limit is not given here; nearly all actives have Kd up to about 4200 µM. So high a share suggests a set chosen from earlier hits. Some of the results follow. Where a SMILES comes first, the peptide text is derived from it. Square brackets hold non-standard residues; d marks the D form. Residues, ends and D or L forms follow the SMILES beside them. Peptide text beside a SMILES is read from it. Orn(CH(NH2)2) = NC(N)NCCC[C@H](N)C(=O)O; Cha = N[C@@H](CC1CCCCC1)C(=O)O

The data set can be described thus: PubChem AID 977611. The settings on record: PDB protein-ligand complexes, literature Kd.

In the case of `CCCCC/C=C\C/C=C\CCCCCCCCCC(=O)N[C@@H](CO[C@H]1O[C@H](CO)[C@H](O)[C@H](O)[C@H]1O)[C@H](O)[C@H](O)CCCCCCCCCCCCCC`, the Kd (protein: L363, PDB entry 3ubx) is 25.2 nM (active). Regarding `CCCCCC[C@@H](O)[C@H](CCCCCC)C(=O)O`, the Kd (protein: Peptidoglycan recognition protein 1, PDB entry 3t2v) is 103 nM (active).

`CC[C@H](C)[C@H](NC(=O)[C@H](CC1CCCCC1)NC(=O)[C@H](Cc1ccc(O)cc1)NC(=O)[C@@H](N)CC(C)C)C(=O)N1CCC[C@H]1C(=O)N[C@@H](CCCNC(N)N)C(=O)N1CCC[C@H]1C(N)=O` (H-LY[Cha]IP[Orn(CH(NH2)2)]P-NH2): the Kd (protein: Chaperone protein DnaK, PDB entry 4hyb) was 350 nM (active). `CC(C)C[C@H](NC(=O)[C@@H](N)CCCCN)C(=O)N[C@@H](Cc1ccc(O)cc1)C(=O)N[C@@H](CC1CCCCC1)C(=O)N[C@@H](CC(C)C)C(=O)N1CCC[C@H]1C(=O)N[C@@H](CCCNC(N)N)C(=O)N1CCC[C@H]1C(=O)N[C@H](C=O)[C@@H](C)O` (H-KLY[Cha]LP[Orn(CH(NH2)2)]PT-aldehyde): under “protein: E. coli Chaperone protein dnaK, PDB entry 3dpo”, the Kd is 5.5 nM (active). As for `CC(C)C[C@H](N)C(=O)N[C@@H](Cc1ccc(O)cc1)C(=O)N[C@@H](CC1CCCCC1)C(=O)N[C@@H](CC1CCCCC1)C(=O)N1CCC[C@H]1C(=O)N[C@@H](CCCNC(N)N)C(=O)N1CCC[C@H]1C(=O)N[C@H](C(N)=O)[C@@H](C)O` (H-LY[Cha][Cha]P[Orn(CH(NH2)2)]PT-NH2), the Kd (protein: Chaperone protein DnaK, PDB entry 4hy9) is 80 nM (active). Consider `NC1NC(=O)c2c([nH]c(=S)n2CCO)N1` (configuration not stated), for which the Kd (protein: 7,8-DIHYDRO-6-HYDROXYMETHYLPTERIN-PYROPHOSPHOKINASE, PDB entry 4ad6) is 16700 nM (active). Consider H-VNPTGCARSEPKMS-OH, for which the Kd (protein: WD repeat-containing protein 5, WDR5, PDB entry 4ery) was 54 nM (active). Take H-INPTGCARSEPKI-OH: where the note is “protein: WD repeat-containing protein 5, WDR5, PDB entry 4erq”, the Kd is 75 nM (active). Consider H-KEKSD-OH, for which the Kd (protein: Coatomer subunit beta', PDB entry 4j77) is 3400 nM (active).

Consider `C[C@H](NC(=O)[C@H](CC(=O)O)NC(=O)[C@H](CCCCN)NC(=O)[C@H](CO)NC(=O)[C@H](C)NC(=O)[C@@H](N)CO)C(=O)O` (H-SASKDA-OH), for which the Kd (protein: Histone-lysine N-methyltransferase SETD7 (Y335F mutant), PDB entry 4j7i) is 8800 nM (active). In the case of `NC(N)=N/C=C/C[C@H](N[C@H](CCC(=O)O)C(=O)O)C(=O)O`, the Kd (protein: Nopaline-binding periplasmic protein NocT WT, PDB entry 4pox) is 3700 nM (active).

In the case of `CC(C)(C)c1cccc(C2C=CC=NC2=O)c1` (configuration not stated), the Kd (protein: RNA-directed RNA polymerase, PDB entry 4ih7) was 5800 nM (active).

Consider `NC1NC(=O)c2[nH]cc(CN3C[C@H](CO)[C@@H](O)C3)c2N1` (some centres not stated), for which, where the note is “protein: Purine nucleoside phosphorylase (W16Y, W94Y, W178Y, H257W mutation), PDB entry 4ear”, the Kd was 0.151 nM (active). Regarding `CC1(C)CNC(=[N+]2CCN(c3ncnc4sc(CC(F)(F)F)cc34)CC2)S1`, the Kd (protein: Menin (A541T mutation), PDB entry 4gq4) is 22 nM (active). For the compound `CC(C)[C@H](NC(=O)[C@H](CO[P+](O)(O)O)NC(=O)[C@H](CCCCN)NC(=O)[C@H](CCCNC(N)N)NC(=O)[C@H](CCCNC(N)N)NC(=O)[C@@H](N)CCCCN)C(=O)O`, the Kd (protein: 14-3-3 protein sigma, PDB entry 4fr3) is 70 nM (active). For `C[C@H](NC(=O)[C@H](CCCCN)NC(=O)[C@H](CC(=O)O)NC(=O)[C@@H](N)CCCCN)C(=O)N[C@@H](CCCCN)C(=O)N[C@@H](CO[P+](O)(O)O)C(=O)N[C@@H](CS)C(=O)O`, for the setting “protein: 14-3-3 PROTEIN ZETA/DELTA, PDB entry 4bg6”, the Kd is 69 nM (active). `CC(C)[C@H](NC(=O)[C@H](CO[P+](O)(O)O)NC(=O)[C@H](CCCCN)NC(=O)[C@H](CCCNC(N)N)NC(=O)[C@H](CCCNC(N)N)NC(=O)[C@H](C)N)C(=O)O`: the equilibrium dissociation constant (Kd) (protein: 14-3-3 protein sigma, PDB entry 3ux0) is 550 nM (active).

As for `NC(=NCC[C@H](N)C(=O)O)NO`, under “protein: Arginase, PDB entry 4q3u”, the Kd was 360 nM (active). On to `CC[C@H](C)[C@H](NC(=O)[C@@H](NC(=O)[C@H](Cc1ccc(O)cc1)NC(=O)[C@H](C)N)[C@@H](C)O)C(=O)N[C@@H](CS)C(=O)N[C@@H](C)C(=O)NCC(=O)N[C@H](C(=O)N[C@@H](CCC(N)=O)C(=O)N[C@H](C(=O)N[C@@H](CC(=O)O)C(=O)N1CCC[C@H]1C(=O)O)[C@@H](C)O)[C@@H](C)O` (H-AYTICAGTQTDP-OH), for which, for the setting “protein: Dynein light chain 1, cytoplasmic LC8, PDB entry 4qh7”, the Kd is 1140 nM (active). Take H-FNIVGTTYPC-OH: the Kd (protein: Gephyrin GephE, PDB entry 4u90) is 288 nM (active). In the case of `CC[C@H](C)[C@H](NC(=O)[C@@H](NC(=O)[C@@H](NC(=O)[C@H](CCCCN)NC(=O)[C@H](CC(=O)O)NC(=O)[C@@H](N)C(C)C)C(C)C)C(C)C)C(=O)N[C@@H](CC(N)=O)C(=O)N1CCC[C@H]1C(=O)N[C@@H](Cc1ccc(O)cc1)C(=O)N[C@@H](Cc1ccccc1)C(=O)NCC(=O)O` (H-VDKVVINPYFG-OH), the Kd (protein: Malcavernin CCM2 PTB domain, PDB entry 4wj7) is 13000 nM (active).

Turning to `CC[C@H](C)[C@H](NC(=O)[C@H](CC(N)=O)NC(=O)[C@@H](N)Cc1ccccc1)C(=O)N[C@H](C(=O)NCC(=O)N[C@H](C(=O)N[C@H](C(=O)N[C@@H](Cc1ccc(O)cc1)C(=O)N1CCC[C@H]1C(=O)O)[C@@H](C)O)[C@@H](C)O)C(C)C` (H-FNIVGTTYP-OH), the Kd (protein: Gephyrin GephE, PDB entry 4tk2) is 190000 nM (active).

One may read the Kd as the constant that tells how readily two partners part at equilibrium.
